# Compound activity deposited in PubChem BioAssay by National Center for Advancing Translational Sciences (NCATS).
# Shown are actives, neighbours in structure and some others; about 10% of the full set was active somewhere.
# JMJD2A Tudor inh: blocks the human JMJD2A Tudor domain; AlphaScreen JMJD2A-Tudor / H3K4me3 peptide binding; 390,000 compounds, 4.4% hits; Potency, µM (titrated, usually from 114 µM), most hits filed as inhibitors; further: nearly all actives have a fitted effect of over 50% in size
# HP1b binding inh: blocks HP1-beta chromodomain binding to methylated histone tails; AlphaScreen HP1-beta / biotin-H3K9me3 peptide binding; 390,000 compounds, 0.56% hits; AID 540317; Potency, µM (highest dose often 114 µM), actives largely listed as inhibitors; further: nearly all actives have a fitted effect of over 70% in size
# Target sequence (P83916 whole entry, looked up): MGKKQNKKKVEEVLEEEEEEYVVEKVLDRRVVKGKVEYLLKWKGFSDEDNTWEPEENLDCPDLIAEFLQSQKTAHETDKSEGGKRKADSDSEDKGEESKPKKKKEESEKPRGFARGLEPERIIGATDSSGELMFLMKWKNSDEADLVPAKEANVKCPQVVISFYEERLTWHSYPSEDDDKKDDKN
#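 Compound inhibition of the preformed complex between 50 nM HP1-beta and 50 nM biotinylated H3K9me3 peptide was read by AlphaScreen. Buffer was PBS pH 7.4 with 0.01% Tween-20. Incubations ran 30 min at room temperature, with 10 ug/mL donor/acceptor beads.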
# Six1-Eya2 blk: blocks human Six1 binding to Eya2; 360,000 compounds, 0.56% hits; Q15475+O00167; AlphaScreen GST-Six1/His-Eya2 binding, biochemical; active compounds read low; activity change, % (no concentration beside the values); AID 651725; in the data active means activity change below about -65%; inconclusive means mostly about -30% to -63%
#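 AlphaScreen luminescence read after one hour at 37 °C in darkness. Pin-transferred compounds met GST-Six1 and His-Eya2 protein (5X stock 250 nM/500 nM) plus glutathione donor and Ni-chelate acceptor beads (5X, 50 ug/mL).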
# G9a block: blocks human histone lysine methyltransferase G9a; G9a H3K9 monomethylation, AlphaScreen, 2 h; Potency, µM (series often up to 102 µM), actives largely listed as inhibitors; 350,000 compounds, 8.8% hits; further: nearly all actives have a fitted effect of over 75% in size
# Target sequence (Q96KQ7 913-1193 limits assumed): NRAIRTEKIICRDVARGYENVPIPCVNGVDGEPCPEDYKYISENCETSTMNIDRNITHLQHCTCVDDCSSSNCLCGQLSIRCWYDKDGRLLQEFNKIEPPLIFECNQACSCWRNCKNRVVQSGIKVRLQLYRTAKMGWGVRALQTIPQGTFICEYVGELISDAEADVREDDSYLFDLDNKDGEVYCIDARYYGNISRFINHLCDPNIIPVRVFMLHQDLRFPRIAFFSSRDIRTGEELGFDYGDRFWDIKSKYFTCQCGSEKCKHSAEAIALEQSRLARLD
#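 Enzyme 20 nM + cpd, 15 min RT; add b-H3K9 pep 500 nM / SAM 20 uM; 2 h RT; anti-H3K9me1 Ab 0.5 ug/mL + SA donor / anti-rabbit acceptor beads 20 ug/mL each, 10 min; AlphaScreen read.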
# BAZ2B block: BAZ2B (human) inhibition | 360,000 compounds, 4.4% hits | AlphaScreen BAZ2B-H3K14Ac peptide displacement | AID 504333 | Potency, µM (series often up to 114 µM), actives largely listed as inhibitors | Q9UIF8; further: nearly all actives have a fitted effect of over 60% in size
#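 Compounds, titrated to a top concentration of 110 uM, were incubated 30 min at room temperature with preformed BAZ2B/acetyl-K14 H3 peptide complex (50 nM each). Proximity signal was measured by AlphaScreen after 20 min with beads.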
# CtBP-E1A blk: blocks the CtBP interaction with E1A; AlphaScreen GST-E1A/His-CtBP binding, 1536-well; active compounds read low; activity change, % (no concentration beside the values); 340,000 compounds, 0.49% hits; in the data active means activity change below about -65%; inconclusive means mostly about -30% to -63%
#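 AlphaScreen with 125 nM GST-E1A and 125 nM His-CtBP (5X stocks) in Tris pH 8.0, 300 mM NaCl, BSA, Tween 20, TCEP. Compounds preincubated 2 h at 37 deg C, then glutathione donor/nickel acceptor beads added for 1 h at 37 deg C in dark.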
# Hits are given with their value; – = inactive; ? = inconclusive; · = not tested or not shown; [ ] = remark or other dose. Unless noted, the call rests on the fitted dose curve; in most records, active means well fitted inhibition curve with a large enough effect; inconclusive means small, poorly fitted or top-dose-only effect; inactive means no such curve, though single readings can be large or run the other way.
SMILES,JMJD2A Tudor inh,HP1b binding inh,Six1-Eya2 blk,G9a block,BAZ2B block,CtBP-E1A blk
NC(N)=Nc1nc2ccccc2o1,12.6µM,–,–,?,–,–
COCCOc1ccc(C(F)(F)F)cc1NC(=O)Cc1ccc(S(=O)(=O)N2CCOCC2)s1,–,–,–,–[0.501 µM],–,–
Cc1ccc(C2C(C#N)=C(N)SC(N)=C2C#N)cc1,?,–,–,44.7µM,–,–
CC(C)Cn1c(=O)c2ccccc2n2c(CCC(=O)Nc3cccc(Cl)c3)nnc12,–,–,·,–,–,·
COc1cc(/C=C(\C#N)C(=O)N2CCc3ccccc32)ccc1O,?,–,–,28µM,?,–
O=c1ccc2c(-c3ccccc3)c3ccc(O)cc3oc-2c1,–,?,–,–,–,–
O=C(NCc1ccccc1)c1c(O)c2ccccc2[nH]c1=O,–,–,–,–,–,–
COc1ccc(OC)c(Nc2sc(C(=O)c3ccccc3)c(N)c2S(=O)(=O)c2ccccc2)c1,–,–,·,–,–,·
CC1CCCCC12NC(=O)N(CC(=O)Nc1ccc(N3CCCCC3)cc1)C2=O (centres undefined),–,–,–,16µM,–,–
CCc1nc2sc3c(O)cc(=O)[nH]c3c2cc1C,–,–,–,45µM,–,–
COc1ccccc1OCC(=O)Nc1ccc(N2CCOCC2)cc1N1CCOCC1,89µM,–,–,?,–,–
CN(C)CCCSc1nc2ccccc2s1,–,?,–,14µM,?,–
Cc1ccc(C)c(/C=N/Nc2nc3ccccc3c(=O)n2O)c1,–,–,–,28.2µM,–,–
c1ccc(-c2csc(NNC3=NCCCCC3)n2)cc1,–[11.4 µM],?,–,10µM,?,–
O=C(O)c1ccc(N2C(=O)CC(N3CCN(c4ccc(Cl)cc4)CC3)C2=O)cc1 (centres undefined),–,–,–,45µM,?,–
CCN(CCCNC(=O)CNC(=O)c1nn(-c2ccc(OC)cc2)c(=O)c2ccccc12)c1cccc(C)c1,?,–,–,31.6µM,–,–
CCc1ccc(C2CC(=O)c3c([nH]c(C(=O)OC4CCCC4)c3C)C2)cc1 (centres undefined),–,–,·,–,–,·
Cc1nc2cccnc2n1C1CCN(C(=O)Nc2ccccc2C(F)(F)F)CC1,–,–,·,–[12.7 µM],–,·
CCOC(=O)c1[nH]c2ccc(OC)cc2c1NC(=O)c1ccc(OC)c(OC)c1,–,–,–,50µM,–,–
O=C(CN1CCN(S(=O)(=O)c2ccccc2)CC1)Nc1cccc(C(F)(F)F)c1,79µM,–,–,–,–,–
COc1ccc(-c2[nH]c(-c3ccc(C)cc3)nc2SCC(=O)NCC2CCCO2)cc1 (centres undefined),?,–,·,?,?,·
CCc1cccc(CC)c1NC(=O)CCS(=O)(=O)c1ccc(Br)cc1,–,–,·,–,–,·
CCOc1cc(C(=S)N2CCOCC2)ccc1OC(=O)c1ccc(C)cc1,?,–,?,45µM,–,–
NC(=S)c1ccc[n+]([O-])c1,1.1µM,?,–,·,·,–
COc1ccc(/C=C2\CCC(C3CCCC3)C2=O)c(OC)c1OC (centres undefined),–,–,–,–[2.33 µM],–,–
SMILES,JMJD2A Tudor inh,HP1b binding inh,Six1-Eya2 blk,G9a block,BAZ2B block,CtBP-E1A blk
COc1ccc2ccc3c(c2c1)N=CC1(O3)N(C)c2ccccc2C1(C)C (centres undefined),45µM,?,–,5.6µM,–,–
O=C(O)c1ccc[n+]([O-])c1,·,·,·,–[12.7 µM],·,·
CCN(/N=C/c1ccc(Cl)cc1)c1cc(=O)n(C)c(=O)[nH]1,40µM,–,–,–,–,–
O=c1[nH]c2ccc(NC(=S)Nc3ccccc3Cl)cc2[nH]1,–,–,–,14.1µM,–,–
Cc1cc(C)n(-c2nnc(C)n2/N=C/c2ccccc2O)n1,7.9µM,–,–,–[12.7 µM],–,–
CC1CCCN(CC(=O)Nc2ccc(S(=O)(=O)N3CCCCC3)cc2)C1 (centres undefined),–,–,–,–,–,–
O=C(CN1CCOCC1)Nc1nc2ccc([N+](=O)[O-])cc2s1,10µM,–,–,–,–,–
Cc1nc2nc(SCC(=O)NC3CCC(C)CC3)nn2c(C)c1Cc1ccccc1 (centres undefined),–,–,·,–,–,·
